# In publication PMC7862700, “An all-to-all approach to the identification of sequence-specific readers for epigenetic DNA modifications on cytosine”:
# Key:
# Experiment in all cases: DAPPL (digital affinity profiling via proximity ligation, sequencing); 10 mM Tris-HCl pH 7.5, 50 mM NaCl, 1 mM DTT, 4% glycerol, room temperature, 30 min; GST-TFs on glutathione beads, 16-mer random dsDNA library, 0.1% formaldehyde crosslink after washing; high values mean tight binding
# FEV = molecular target: T1, FEV (Homo sapiens, UniProt Q99581 1-238); conditions: protein: recombinant; tags: N-terminal GST; dsDNA, one strand shown
# T1 sequence: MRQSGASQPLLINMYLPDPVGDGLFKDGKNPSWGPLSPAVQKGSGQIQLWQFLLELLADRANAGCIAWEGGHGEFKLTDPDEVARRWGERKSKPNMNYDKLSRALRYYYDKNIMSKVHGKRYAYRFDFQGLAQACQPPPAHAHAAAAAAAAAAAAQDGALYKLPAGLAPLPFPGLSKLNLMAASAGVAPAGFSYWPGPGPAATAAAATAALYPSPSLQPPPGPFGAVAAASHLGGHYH
# Summary of the method: (§1)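 Binding signal is each hexamer's read frequency for a factor divided by its frequency in the tag-only sample. The factors were GST-fused human transcription factors from yeast, captured on glutathione beads, DNA-barcoded and pooled with that sample. Pools were incubated with 200 nmole of a random double-stranded 16-mer DNA library in Tris/NaCl/DTT/glycerol buffer at room temperature for 30 min, then washed, crosslinked with 0.1% formaldehyde, proximity-ligated with BsaI/T4 ligase (1 h, 37 °C), PCR-amplified and sequenced on an Illumina NextSeq500.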
# ETV5 = ETV5 (Homo sapiens, UniProt P41161 1-510); conditions: protein: recombinant; tags: N-terminal GST; dsDNA, one strand shown
# Chain of ETV5 (P41161 whole entry): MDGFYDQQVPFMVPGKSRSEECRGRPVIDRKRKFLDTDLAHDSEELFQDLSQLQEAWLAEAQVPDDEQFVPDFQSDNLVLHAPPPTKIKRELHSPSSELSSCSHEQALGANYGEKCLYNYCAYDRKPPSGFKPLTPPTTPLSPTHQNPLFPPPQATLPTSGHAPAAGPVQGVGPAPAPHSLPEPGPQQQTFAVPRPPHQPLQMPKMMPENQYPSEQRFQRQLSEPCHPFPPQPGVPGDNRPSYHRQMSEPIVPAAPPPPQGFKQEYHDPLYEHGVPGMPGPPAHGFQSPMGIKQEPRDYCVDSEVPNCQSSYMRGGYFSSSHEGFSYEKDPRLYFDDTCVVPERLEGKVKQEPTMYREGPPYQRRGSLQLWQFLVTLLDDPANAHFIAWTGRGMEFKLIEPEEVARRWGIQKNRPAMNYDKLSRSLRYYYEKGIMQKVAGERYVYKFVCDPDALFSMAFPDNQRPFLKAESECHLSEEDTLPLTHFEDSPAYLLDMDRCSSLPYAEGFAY
# Summary of the method: as §1
# HSF1 = HSF1 (Homo sapiens, UniProt Q00613 1-529); conditions: protein: recombinant; tags: N-terminal GST; chain copies: 3; dsDNA, one strand shown
# Chain of HSF1 (Q00613 whole entry): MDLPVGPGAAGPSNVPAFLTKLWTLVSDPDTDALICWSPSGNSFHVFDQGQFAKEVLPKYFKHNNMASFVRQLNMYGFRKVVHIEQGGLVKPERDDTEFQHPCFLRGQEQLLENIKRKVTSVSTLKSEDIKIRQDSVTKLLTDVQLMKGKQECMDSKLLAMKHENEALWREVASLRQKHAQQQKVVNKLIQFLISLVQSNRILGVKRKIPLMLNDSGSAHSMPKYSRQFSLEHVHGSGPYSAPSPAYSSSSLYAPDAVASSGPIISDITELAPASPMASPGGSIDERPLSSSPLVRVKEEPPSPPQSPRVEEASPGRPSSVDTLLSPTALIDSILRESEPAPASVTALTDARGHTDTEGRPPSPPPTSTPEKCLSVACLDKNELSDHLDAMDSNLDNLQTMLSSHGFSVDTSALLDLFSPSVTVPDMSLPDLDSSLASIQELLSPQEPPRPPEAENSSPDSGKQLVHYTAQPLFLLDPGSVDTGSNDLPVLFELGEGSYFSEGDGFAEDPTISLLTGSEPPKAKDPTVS
# Summary of the method: as §1
# SPIC = molecular target: T2, SPIC (Homo sapiens, UniProt Q8N5J4 1-248); conditions: protein: recombinant; tags: N-terminal GST; dsDNA, one strand shown
# T2 sequence: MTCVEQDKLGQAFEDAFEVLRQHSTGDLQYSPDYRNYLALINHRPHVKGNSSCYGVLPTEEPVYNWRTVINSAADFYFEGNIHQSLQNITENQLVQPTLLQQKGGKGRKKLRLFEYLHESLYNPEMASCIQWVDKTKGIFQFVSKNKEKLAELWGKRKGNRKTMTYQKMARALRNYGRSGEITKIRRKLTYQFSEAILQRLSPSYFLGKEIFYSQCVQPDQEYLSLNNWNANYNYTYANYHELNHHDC
# Summary of the method: as §1
# ELF4 = ELF4 (Homo sapiens, UniProt Q99607 1-663); conditions: protein: recombinant; tags: N-terminal GST; dsDNA, one strand shown
# Chain of ELF4 (Q99607 whole entry): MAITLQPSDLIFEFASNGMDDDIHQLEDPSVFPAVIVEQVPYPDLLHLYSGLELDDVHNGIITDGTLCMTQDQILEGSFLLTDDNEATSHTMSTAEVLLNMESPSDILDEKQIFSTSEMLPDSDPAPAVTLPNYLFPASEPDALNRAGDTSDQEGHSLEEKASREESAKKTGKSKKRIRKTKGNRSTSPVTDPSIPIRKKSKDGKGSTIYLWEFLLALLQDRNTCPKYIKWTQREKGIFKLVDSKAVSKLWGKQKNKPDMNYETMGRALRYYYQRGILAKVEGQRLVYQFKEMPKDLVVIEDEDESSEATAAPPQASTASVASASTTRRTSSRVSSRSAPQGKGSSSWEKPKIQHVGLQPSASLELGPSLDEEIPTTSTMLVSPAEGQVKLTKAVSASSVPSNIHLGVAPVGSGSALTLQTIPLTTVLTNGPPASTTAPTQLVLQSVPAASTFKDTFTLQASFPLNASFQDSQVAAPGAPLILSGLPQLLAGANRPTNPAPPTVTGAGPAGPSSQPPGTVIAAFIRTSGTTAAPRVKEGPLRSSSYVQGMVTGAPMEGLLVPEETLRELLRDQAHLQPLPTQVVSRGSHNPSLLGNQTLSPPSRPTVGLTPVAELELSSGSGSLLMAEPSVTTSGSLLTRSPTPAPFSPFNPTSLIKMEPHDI
# Summary of the method: as §1
# ELK4 = molecular target: T3, ELK4 (Homo sapiens, UniProt P28324-2 1-405); conditions: protein: recombinant; tags: N-terminal GST; dsDNA, one strand shown
# T3 sequence: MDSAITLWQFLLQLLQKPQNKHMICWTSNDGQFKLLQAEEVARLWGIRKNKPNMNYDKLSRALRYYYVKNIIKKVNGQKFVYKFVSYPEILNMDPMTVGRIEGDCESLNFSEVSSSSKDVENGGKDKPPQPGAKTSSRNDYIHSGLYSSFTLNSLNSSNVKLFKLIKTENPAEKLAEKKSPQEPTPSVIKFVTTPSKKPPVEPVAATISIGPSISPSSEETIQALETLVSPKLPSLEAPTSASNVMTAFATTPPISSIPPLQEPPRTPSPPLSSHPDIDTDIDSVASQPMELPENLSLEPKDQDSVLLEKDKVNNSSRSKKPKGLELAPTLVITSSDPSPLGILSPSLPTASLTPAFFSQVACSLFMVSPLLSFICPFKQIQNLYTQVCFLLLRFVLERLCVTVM
# Summary of the method: as §1
# ETV2 = molecular target: T4, ETV2 (Homo sapiens, UniProt O00321 1-342); conditions: protein: recombinant; tags: N-terminal GST; dsDNA, one strand shown
# T4 sequence: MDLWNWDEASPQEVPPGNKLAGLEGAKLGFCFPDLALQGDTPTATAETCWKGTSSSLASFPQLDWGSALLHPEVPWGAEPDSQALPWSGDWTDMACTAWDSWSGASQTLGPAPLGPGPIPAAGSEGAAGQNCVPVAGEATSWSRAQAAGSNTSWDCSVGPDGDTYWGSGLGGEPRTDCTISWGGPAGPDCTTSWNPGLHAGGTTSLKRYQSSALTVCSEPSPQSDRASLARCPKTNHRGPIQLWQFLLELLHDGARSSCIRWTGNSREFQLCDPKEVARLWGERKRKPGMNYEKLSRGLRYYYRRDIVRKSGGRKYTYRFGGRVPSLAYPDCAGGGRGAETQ
# Summary of the method: as §1
# ELF3 = molecular target: T5, ELF3 (Homo sapiens, UniProt P78545 1-371); conditions: protein: recombinant; tags: N-terminal GST; dsDNA, one strand shown
# T5 sequence: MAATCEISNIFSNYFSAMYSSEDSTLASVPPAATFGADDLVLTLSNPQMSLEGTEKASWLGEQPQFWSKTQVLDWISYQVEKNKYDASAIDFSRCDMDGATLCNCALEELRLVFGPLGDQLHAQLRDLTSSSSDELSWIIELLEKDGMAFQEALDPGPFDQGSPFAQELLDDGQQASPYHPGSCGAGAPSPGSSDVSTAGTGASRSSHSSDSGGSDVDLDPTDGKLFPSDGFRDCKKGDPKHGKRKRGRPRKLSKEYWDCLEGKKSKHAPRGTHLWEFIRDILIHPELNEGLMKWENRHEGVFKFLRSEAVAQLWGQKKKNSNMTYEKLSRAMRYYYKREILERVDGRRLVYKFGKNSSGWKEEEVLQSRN
# Summary of the method: as §1
# CRX = CRX (Homo sapiens, UniProt O43186 1-299); conditions: protein: recombinant; tags: N-terminal GST; dsDNA, one strand shown
# Chain of CRX (O43186 whole entry): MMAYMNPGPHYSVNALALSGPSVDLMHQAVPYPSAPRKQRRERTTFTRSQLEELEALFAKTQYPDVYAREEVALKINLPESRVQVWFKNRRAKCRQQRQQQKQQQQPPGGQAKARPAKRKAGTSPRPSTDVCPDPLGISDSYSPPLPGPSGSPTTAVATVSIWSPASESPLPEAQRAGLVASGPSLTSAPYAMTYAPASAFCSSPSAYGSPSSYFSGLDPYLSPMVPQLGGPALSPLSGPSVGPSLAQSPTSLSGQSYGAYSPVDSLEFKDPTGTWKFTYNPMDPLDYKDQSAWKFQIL
# Summary of the method: as §1
# ETV1 = ETV1 (Homo sapiens, UniProt P50549 1-477); conditions: protein: recombinant; tags: N-terminal GST; dsDNA, one strand shown
# Chain of ETV1 (P50549 whole entry): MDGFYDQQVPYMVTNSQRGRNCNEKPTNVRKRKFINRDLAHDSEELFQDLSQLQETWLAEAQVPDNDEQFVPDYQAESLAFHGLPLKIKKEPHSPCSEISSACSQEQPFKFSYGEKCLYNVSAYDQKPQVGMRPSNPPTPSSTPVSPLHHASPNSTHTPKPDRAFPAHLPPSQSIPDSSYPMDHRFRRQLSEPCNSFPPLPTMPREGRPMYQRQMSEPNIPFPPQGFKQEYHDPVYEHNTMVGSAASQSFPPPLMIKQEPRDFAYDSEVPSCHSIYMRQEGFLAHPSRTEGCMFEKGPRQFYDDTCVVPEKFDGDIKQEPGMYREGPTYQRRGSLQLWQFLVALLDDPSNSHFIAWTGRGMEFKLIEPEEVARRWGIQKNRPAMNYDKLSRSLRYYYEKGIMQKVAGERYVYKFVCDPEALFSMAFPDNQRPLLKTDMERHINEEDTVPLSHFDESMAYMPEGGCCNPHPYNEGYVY
# Summary of the method: as §1
# ERF = molecular target: T6, ERF (Homo sapiens, UniProt P50548 1-548); conditions: protein: recombinant; tags: N-terminal GST; dsDNA, one strand shown
# T6 sequence: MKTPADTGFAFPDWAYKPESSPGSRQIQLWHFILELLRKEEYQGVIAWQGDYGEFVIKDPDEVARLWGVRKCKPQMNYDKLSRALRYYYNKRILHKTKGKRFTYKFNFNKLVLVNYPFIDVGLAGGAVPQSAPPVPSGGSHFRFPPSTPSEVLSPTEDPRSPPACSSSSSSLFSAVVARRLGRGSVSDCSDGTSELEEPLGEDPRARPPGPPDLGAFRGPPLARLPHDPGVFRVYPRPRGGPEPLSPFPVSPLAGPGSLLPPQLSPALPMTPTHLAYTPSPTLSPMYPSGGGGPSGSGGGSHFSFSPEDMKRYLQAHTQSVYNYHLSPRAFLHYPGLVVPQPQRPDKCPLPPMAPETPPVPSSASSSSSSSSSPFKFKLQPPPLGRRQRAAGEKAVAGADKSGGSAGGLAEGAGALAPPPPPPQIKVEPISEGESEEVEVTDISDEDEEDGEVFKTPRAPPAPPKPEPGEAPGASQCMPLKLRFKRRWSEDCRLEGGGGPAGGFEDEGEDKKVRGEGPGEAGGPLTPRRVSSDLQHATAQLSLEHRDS
# Summary of the method: as §1
# ETV3L = molecular target: T7, ETV3L (Homo sapiens, UniProt Q6ZN32 1-361); conditions: protein: recombinant; tags: N-terminal GST; dsDNA, one strand shown
# T7 sequence: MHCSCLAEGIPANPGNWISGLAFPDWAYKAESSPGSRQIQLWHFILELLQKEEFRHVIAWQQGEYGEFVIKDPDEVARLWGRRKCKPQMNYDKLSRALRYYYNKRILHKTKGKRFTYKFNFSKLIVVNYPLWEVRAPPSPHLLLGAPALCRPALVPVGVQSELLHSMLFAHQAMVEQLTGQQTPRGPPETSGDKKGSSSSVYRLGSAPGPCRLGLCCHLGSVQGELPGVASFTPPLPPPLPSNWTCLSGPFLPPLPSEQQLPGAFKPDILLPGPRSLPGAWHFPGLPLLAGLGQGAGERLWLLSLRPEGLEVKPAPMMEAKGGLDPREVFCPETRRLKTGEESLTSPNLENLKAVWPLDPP
# Summary of the method: as §1
# ETS2 = molecular target: T8, ETS2 (Homo sapiens, UniProt P15036 1-469); conditions: protein: recombinant; tags: N-terminal GST; dsDNA, one strand shown
# T8 sequence: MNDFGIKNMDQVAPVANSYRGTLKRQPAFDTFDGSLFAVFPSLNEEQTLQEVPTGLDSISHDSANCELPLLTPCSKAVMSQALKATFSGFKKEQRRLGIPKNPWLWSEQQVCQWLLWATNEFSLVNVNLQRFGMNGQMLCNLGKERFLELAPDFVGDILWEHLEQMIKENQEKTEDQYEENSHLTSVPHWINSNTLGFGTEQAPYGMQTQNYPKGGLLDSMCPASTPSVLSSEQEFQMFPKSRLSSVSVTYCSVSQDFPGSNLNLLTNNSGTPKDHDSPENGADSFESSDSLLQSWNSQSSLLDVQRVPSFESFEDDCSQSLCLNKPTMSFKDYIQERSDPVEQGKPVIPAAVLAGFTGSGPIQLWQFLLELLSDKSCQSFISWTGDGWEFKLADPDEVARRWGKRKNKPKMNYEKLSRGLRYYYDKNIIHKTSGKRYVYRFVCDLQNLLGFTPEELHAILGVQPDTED
# Summary of the method: as §1
# SPDEF = molecular target: T9, SPDEF (Homo sapiens, UniProt O95238 1-335); conditions: protein: recombinant; tags: N-terminal GST; dsDNA, one strand shown
# T9 sequence: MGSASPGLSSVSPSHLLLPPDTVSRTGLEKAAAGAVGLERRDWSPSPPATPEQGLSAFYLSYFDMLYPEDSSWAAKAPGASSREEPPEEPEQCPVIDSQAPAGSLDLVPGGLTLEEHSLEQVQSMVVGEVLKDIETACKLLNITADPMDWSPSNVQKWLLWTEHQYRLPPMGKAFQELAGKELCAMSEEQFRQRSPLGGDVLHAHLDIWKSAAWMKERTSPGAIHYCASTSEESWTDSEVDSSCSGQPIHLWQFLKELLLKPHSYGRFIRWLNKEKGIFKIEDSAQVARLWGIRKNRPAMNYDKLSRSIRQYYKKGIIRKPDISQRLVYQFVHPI
# Summary of the method: as §1
# ETV7 = molecular target: T10, ETV7 (Homo sapiens, UniProt Q9Y603 1-341); conditions: protein: recombinant; tags: N-terminal GST; dsDNA, one strand shown
# T10 sequence: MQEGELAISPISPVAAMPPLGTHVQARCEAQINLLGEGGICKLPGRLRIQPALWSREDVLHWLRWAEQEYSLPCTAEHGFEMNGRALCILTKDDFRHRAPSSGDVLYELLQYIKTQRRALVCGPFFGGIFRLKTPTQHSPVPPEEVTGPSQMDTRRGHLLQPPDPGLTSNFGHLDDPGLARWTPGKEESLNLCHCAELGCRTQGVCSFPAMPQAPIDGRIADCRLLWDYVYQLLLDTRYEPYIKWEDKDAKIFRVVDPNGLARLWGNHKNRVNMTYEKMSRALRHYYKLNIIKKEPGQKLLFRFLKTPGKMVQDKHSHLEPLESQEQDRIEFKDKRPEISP
# Summary of the method: as §1
# ELF5 = molecular target: T11, ELF5 (Homo sapiens, UniProt Q9UKW6-2 1-255); conditions: protein: recombinant; tags: N-terminal GST; dsDNA, one strand shown
# T11 sequence: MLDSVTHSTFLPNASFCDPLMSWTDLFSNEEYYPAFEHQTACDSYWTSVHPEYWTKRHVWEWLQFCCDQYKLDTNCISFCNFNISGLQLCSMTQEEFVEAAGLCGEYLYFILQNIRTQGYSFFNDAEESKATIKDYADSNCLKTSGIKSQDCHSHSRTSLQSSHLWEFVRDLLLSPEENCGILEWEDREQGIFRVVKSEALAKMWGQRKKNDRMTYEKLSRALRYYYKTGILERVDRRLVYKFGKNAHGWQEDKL
# Summary of the method: as §1
# ETV3 = molecular target: T12, ETV3 (Homo sapiens, UniProt P41162-2 1-143); conditions: protein: recombinant; tags: N-terminal GST; dsDNA, one strand shown
# T12 sequence: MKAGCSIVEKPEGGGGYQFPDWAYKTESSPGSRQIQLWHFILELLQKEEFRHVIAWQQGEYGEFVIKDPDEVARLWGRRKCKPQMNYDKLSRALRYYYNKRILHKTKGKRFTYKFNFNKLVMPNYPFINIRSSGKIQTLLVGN
# Summary of the method: as §1
# ETV6 = ETV6 (Homo sapiens, UniProt P41212 1-452); conditions: protein: recombinant; tags: N-terminal GST; dsDNA, one strand shown
# Chain of ETV6 (P41212 whole entry): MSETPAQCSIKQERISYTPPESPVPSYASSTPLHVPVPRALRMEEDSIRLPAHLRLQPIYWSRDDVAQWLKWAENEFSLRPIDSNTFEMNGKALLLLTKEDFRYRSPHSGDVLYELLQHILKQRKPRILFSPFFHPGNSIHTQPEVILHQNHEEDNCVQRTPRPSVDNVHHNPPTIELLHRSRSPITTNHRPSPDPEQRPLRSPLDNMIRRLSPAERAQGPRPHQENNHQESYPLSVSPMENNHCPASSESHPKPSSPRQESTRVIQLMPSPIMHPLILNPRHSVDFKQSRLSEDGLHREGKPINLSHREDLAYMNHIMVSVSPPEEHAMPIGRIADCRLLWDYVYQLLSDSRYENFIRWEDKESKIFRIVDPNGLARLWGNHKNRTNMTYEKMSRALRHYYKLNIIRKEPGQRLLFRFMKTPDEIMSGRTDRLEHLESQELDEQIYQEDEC
# Summary of the method: as §1
sequence,measurement,setting,value
TAATTT,binding signal,FEV,"1.35 fold enrichment (6-mer frequency, TF over GST control)"
same,binding signal,ETV5,"1.46 fold enrichment (6-mer frequency, TF over GST control)"
same,binding signal,HSF1,"1.64 fold enrichment (6-mer frequency, TF over GST control)"
same,binding signal,SPIC,"1.41 fold enrichment (6-mer frequency, TF over GST control)"
same,binding signal,ELF4,"1.36 fold enrichment (6-mer frequency, TF over GST control)"
same,binding signal,ELK4,"1.38 fold enrichment (6-mer frequency, TF over GST control)"
same,binding signal,ETV2,"1.58 fold enrichment (6-mer frequency, TF over GST control)"
same,binding signal,ELF3,"1.49 fold enrichment (6-mer frequency, TF over GST control)"
same,binding signal,CRX,"2.03 fold enrichment (6-mer frequency, TF over GST control)"
same,binding signal,ETV1,"1.35 fold enrichment (6-mer frequency, TF over GST control)"
same,binding signal,ERF,"1.43 fold enrichment (6-mer frequency, TF over GST control)"
same,binding signal,ETV3L,"1.48 fold enrichment (6-mer frequency, TF over GST control)"
same,binding signal,ETS2,"1.41 fold enrichment (6-mer frequency, TF over GST control)"
same,binding signal,SPDEF,"1.32 fold enrichment (6-mer frequency, TF over GST control)"
same,binding signal,ETV7,"1.37 fold enrichment (6-mer frequency, TF over GST control)"
same,binding signal,ELF5,"1.46 fold enrichment (6-mer frequency, TF over GST control)"
same,binding signal,ETV3,"1.24 fold enrichment (6-mer frequency, TF over GST control)"
same,binding signal,ETV6,"1.39 fold enrichment (6-mer frequency, TF over GST control)"
